Hits are enriched below; roughly 3.7% of the tested compounds scored in any of these assays.
FMDV antiviral: antivirals against foot and mouth disease virus | FMDV antiviral cell-based qHTS | Potency, µM (series often up to 57.9 µM), for the others: at the top dose activity change, negative = inhibition, hits mostly inhibitors | 1.2% of 410,000 active | AID 1159524; calls by dose curve; tested in HEK293T cells; note: read-out not given here; nearly all actives have a fitted effect of over 45% in size
RE007 growth inh: less growth of the S. pombe RE007 Vpr strain. S. pombe RE007 Vpr strain, BacTiter-Glo ATP luminescence, 24 h. Potency, µM (doses to about 92.2 µM), inactives show at the top dose activity change, negative = less growth, most hits filed as inhibitors. 0.21% of 360,000 active. AID 651644; active = well fitted falling curve with a large enough effect; inconclusive = small, poorly fitted or top-dose-only effect; inactive = no such curve, though single readings can be large or run the other way; note: nearly all actives have a fitted effect of over 50% in size
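Fission yeast RE007 carrying one integrated HIV-1 vpr copy, seeded at OD 0.01 in PMG+AL medium with 23 nL pinned compound. Grown 24 h at 30 degrees; viability read by BacTiter-Glo luminescence after 5 min.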
Sm TGR block: blocks Schistosoma mansoni thioredoxin glutathione reductase; Potency, µM (top dose mostly 114 µM), without a hit: at the highest dose activity change, negative = inhibition, most hits filed as inhibitors; purified TGR, DTNB reduction, TNB absorbance 405 nm; 3% of 360,000 active; Q962Y6; note: nearly all actives have a fitted effect of over 60% in size
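Kinetic colorimetric format: TGR-catalysed, NADPH-driven DTNB reduction monitored via TNB absorbance. Enzyme dispensed at 20 nM; compound exposure 15 min at room temperature before reaction start.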
TbPYK inhibitor: inhibitors of Trypanosoma brucei pyruvate kinase; Q57TT1; TbPYK enzyme, Kinase-Glo Plus ATP luminescence, 45 min; Potency, µM (highest dose often 76.8 µM), for inactives: at the top dose activity, negative = inhibition, usual class: inhibitors; 0.12% of 410,000 active; note: nearly all actives have a fitted effect of over 50% in size
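Assay buffer: 50 mM TEA pH 7.2, 100 mM KCl, 10 mM MgCl2, 0.05% BSA, 0.01% Tween-20. Pyruvate kinase from T. brucei plus substrate met compound, then ADP (130 uM final). Luminescence was read post 45 min RT.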
* = called active by the depositor; ? = inconclusive; / = no result shown; ! = not active in a repeat; [ ] = remark or other dose. Unless noted, calls come from the whole dose curve; as a rule, active = well fitted curve in the direction sought with a large enough effect; inconclusive = small, poorly fitted or top-dose-only effect, or another doubt; inactive = no such curve, though single readings can be large; an effect the other way counts as inactive or inconclusive. % is set by controls: 0 for no effect and ±100 for the full control effect; potency is the fitted concentration of half-maximal effect.

SMILES | FMDV antiviral | RE007 growth inh | Sm TGR block | TbPYK inhibitor
NC(=O)C(=CNc1nc(-c2ccc(Cl)c(Cl)c2)cs1)C(N)=O | / | / | 2.24µM* | /
CCOC(=O)C1CCN(C(c2ccc(C)cc2)c2sc3nc(-c4ccco4)nn3c2O)CC1 (centres undefined) | -1.0% | / | -5.7% | 1.6%
O=C(c1ccc2c3c(cccc13)CC2)C1CCCN(C(=O)c2ccc(=O)[nH]c2)C1 (centres undefined) | -13.4% | -3.7% | 39.8µM* | -11.7%
O=C1NC(=O)N(Cc2ccccc2F)C1=O | -3.1% | 13.3% | -2.0% | 6.5%
Cc1ccc(N(C(=O)c2snc(C(N)=O)c2N)C(C(=O)NC2CCCC2)c2ccco2)cc1 (centres undefined) | -14.7% | 5.2% | 39.8µM* | 0.6%
CC(=O)Nc1nc(-c2ccccc2)cc(-c2ccco2)c1C#N | 40.9% | 3.8% | ? | 0.3%
Cc1ccc(-n2nc(C)c(NC(=O)CCl)c2C)cc1 | -25.5% | / | 50.1µM* | -7.5%
Cc1cc(OC(C)C(=O)N2CCC(c3nc4ccccc4o3)CC2)ccc1Cl (centres undefined) | 0.0% | / | -3.0% | -1.5%
Cc1ccc(NC(=O)CSCC(=O)Nc2cc(C(F)(F)F)ccc2N2CCOCC2)cc1 | -13.4% | -13.5% | -2.4% | -7.6%
O=C(CCl)NNC(=O)c1c(O)c2ccccc2[nH]c1=O | ? | -1.1% | 14.1µM* | 5.4%
CCc1ccccc1NC(=O)c1cc2c(Cl)nc3ccccc3c2s1 | 0.0% | / | 0.1% | 0.3%
CC(C)(C)NC(=S)N/N=C\c1ccc(-c2ccc([N+](=O)[O-])cc2)o1 | ? | -11.0% | 2.24µM* | 1.2%
CN(C)c1ccc(C(=O)Nc2cccc(S(=O)(=O)N3CCCC3)c2)cc1 | 25.2% | 9.5% | -9.6% | 1.4%
O=C(NCCc1ccccn1)C1CC12CCN(C(=O)c1cccc(C(F)(F)F)c1)CC2 (centres undefined) | -4.3% | / | / | /
COCCNc1ncnc2ccc(-c3cccc(OC)c3)cc12 | -2.6% | / | / | /
COc1cc(/C=C2\C(=O)ON=C2c2ccc(Cl)cc2)ccc1O | 25.1µM* | 3.3% | / | -25.7%
CCn1c(=O)c([N+](=O)[O-])c(Cl)c2ccccc21 | 22.4µM* | -11.7% | 0.794µM* | -11.5%
CCOc1cc(/C=C\c2[nH]c(=O)[nH]c(=O)c2[N+](=O)[O-])ccc1OC(C)CC (centres undefined) | 8.91µM* | -9.8% | -17.7% | -3.9%
Cc1ccc(-c2nc(-c3ccccn3)no2)cc1 | 2.82µM* | 15.8µM* | 4.8% | ?
CC(=O)N1CCC2(CC1)C(C#N)=C(N)Oc1n[nH]c(C(F)(F)F)c12 | -24.0% | 0.0% | 28.2µM* | 2.5%
Cc1ccc(CNC(=O)Cn2c(=O)cc(-c3ccccc3)c3c(C)nn(C)c32)cc1 | 1.8% | / | 8.7% | 1.0%
CCCN(CC1CC1)C(=O)CSc1nnc(-c2ccco2)n1N | / | / | 50.1µM* | /
Cc1cc(N(CCO)Cc2ccccc2)n2nc(-c3ccc(C(C)(C)C)cc3)nc2n1 | 0.0% | / | -13.1% | -11.5%
COc1ccc(C(=O)N/N=C\c2coc3ccccc3c2=O)cc1 | -9.2% | -1.8% | ? | -6.4%
COn1c2c(c3c4no[n+]([O-])c4ccc31)CCCC2 | / | -8.3% | 17.0% | 0.0%
SMILES | FMDV antiviral | RE007 growth inh | Sm TGR block | TbPYK inhibitor
N#Cc1ccc(OC(=O)c2cnccn2)cc1 | -11.8% | 3.1% | 22.4µM* | 7.7%
N#C/C(=C\c1cccnc1)C(=O)Nc1cccc2ccccc12 | 25.1µM* | 31.6µM* | -20.1% | -21.8%
CCN(CC)C(=O)c1ccc(S(=O)(=O)Cc2ccc(C)cc2)c([N+](=O)[O-])c1 | ? | -5.3% | 7.94µM* | -2.7%
Cc1nc(N2CCOCC2)c2c(C(=O)NCCc3ccccc3)c(C)oc2n1 | 30.4% | / | 2.8% | 6.9%
O=C(O)c1ccccc1C(=O)N1CCN(Cc2ccc3c(c2)OCO3)CC1 | -16.4% | 3.1% | 10.2% | -0.2%
Oc1ccc(N=Nc2ccc3c(c2)OCCO3)c2ncccc12 | 3.98µM* | 10.3% | -11.7% | -9.0%
Cc1nnc(SCC2=C(C(=O)O)N3C(=O)C(NC(=O)c4cc(F)c(F)cc4Cl)C3SC2)s1 (centres undefined) | -13.4% | -3.4% | 15.8µM* | 7.5%
CCCCN(CCCC)C(=O)c1cc(Cl)ccc1[N+](=O)[O-] | -21.8% | -1.4% | -7.5% | -1.8%
COCCn1nnnc1C(c1cc2c(C)cc(C)cc2[nH]c1=O)N1CCCCCC1 (centres undefined) | / | 12.3% | 12.6µM* | -21.9%
Cc1cc(N2CCN(c3nc(-c4ccccc4)cs3)CC2)c2ccccc2n1 | 28.2µM* | -7.3% | 1.6% | -16.6%
Cc1nc2c(o1)C(=O)c1ccccc1C2=Nc1ccccc1 | 17.8µM* | 7.08µM* | / | -1.9%
Cc1ccc(-c2ccc(NC(=O)C3C4C=CC(C4)C3C(=O)O)cc2)o1 (centres undefined) | 57.7% | ? | 44.7µM* | -0.4%
COc1ccc(N(C(=O)c2cnccn2)C(C(=O)NC2CCCCC2)c2ccc(Cl)cc2)cc1 (centres undefined) | -6.2% | -8.3% | / | 3.1%
CCOC(=O)c1c(NC(=O)c2ccc(S(=O)(=O)N3CCC(C)CC3)cc2)sc2c1CCN(CC)C2 | -7.4% | / | 2.8% | 1.4%
CCCCN(CCCNC(=O)c1cc(Nc2ccc(OC)c(OC)c2)nc2ccccc12)Cc1ccccc1 | -9.8% | / | 0.7% | -3.7%
Cc1ccc2c(c1C)NC(C(=O)O)C1CC=CC21 (centres undefined) | / | -0.1% | 2.51µM* | ?
O=C(NC(=S)Nc1ccc(N2CCCCC2)cc1)c1ccco1 | 32.6% | -7.4% | 15.8µM* | 1.0%
COc1c(C=O)c(O)cc2c1C(=O)c1ccccc1C2=O | 5.0%[97.4 µM] | / | / | /
COc1ccc(-c2nc3sc(CCNC(=O)c4ccco4)c(C)n3n2)cc1 | 19.3% | / | 7.7% | -3.8%
O=C(c1cc(C(F)(F)F)cc(C(F)(F)F)c1)N1CCC2(CC1)CN(c1ccccn1)C2 | ? | / | / | 0.2%
O=c1cc(-c2ccccc2)[nH]c2nc3ccccc3n12 | -39.5% | -15.6% | 4.8% | -8.6%
COc1cccc(NC(=O)Nc2nc(-c3ccc(OC)c(OC)c3)cs2)c1 | 25.1µM* | 1.1% | 10.3% | 3.5%
COc1cccc(C2NC(=O)NC(O)(C(F)(F)F)C2C(=O)c2cccnc2)c1OC (centres undefined) | -0.4% | -10.1% | 22.4µM* | 6.9%
Cc1ccc(Nc2c(-c3ccco3)nc3nc(C)cc(C)n23)cc1 | -7.0% | -10.6% | 31.6µM* | -7.0%
O=C(O)c1cc(N/N=C/C(Cl)=C/c2ccccc2)ccc1Cl | -90.7% | -8.7% | 35.5µM* | -4.8%
O=C(Cn1c(=O)n(Cc2nc(-c3ccccc3)no2)c(=O)c2cc3c(cc21)OCO3)Nc1cccc(C(F)(F)F)c1 | 0.0% | / | 3.8% | -3.6%
Cc1ccc(-n2c(C)cc(/C=c3/sc4nc5ccccc5n4c3=O)c2C)cc1 | 1µM* | -6.5% | -29.5% | -21.0%
COc1ccc(C2C=C(C)Nc3ncnn32)cc1 (centres undefined) | 24.4% | -5.0% | / | -4.0%
